Reference: PubChem BioAssay AID1851 (National Center for Advancing Translational Sciences (NCATS), 2009)
Screen size: about 16,000 compounds; about 5,800 (36%) were called active. About 23% were inconclusive and are not listed. Calls come from the whole dose curve; as a rule, active = well fitted curve in the direction sought with a large enough effect; inconclusive = small, poorly fitted or top-dose-only effect, or effect the other way; inactive = no such curve, though single readings can be large or run the other way. The list shows a part of the results.

Biological target: Cytochrome P450 2C19 (Homo sapiens) (UniProt P33261)
Sequence (P33261 whole entry, looked up): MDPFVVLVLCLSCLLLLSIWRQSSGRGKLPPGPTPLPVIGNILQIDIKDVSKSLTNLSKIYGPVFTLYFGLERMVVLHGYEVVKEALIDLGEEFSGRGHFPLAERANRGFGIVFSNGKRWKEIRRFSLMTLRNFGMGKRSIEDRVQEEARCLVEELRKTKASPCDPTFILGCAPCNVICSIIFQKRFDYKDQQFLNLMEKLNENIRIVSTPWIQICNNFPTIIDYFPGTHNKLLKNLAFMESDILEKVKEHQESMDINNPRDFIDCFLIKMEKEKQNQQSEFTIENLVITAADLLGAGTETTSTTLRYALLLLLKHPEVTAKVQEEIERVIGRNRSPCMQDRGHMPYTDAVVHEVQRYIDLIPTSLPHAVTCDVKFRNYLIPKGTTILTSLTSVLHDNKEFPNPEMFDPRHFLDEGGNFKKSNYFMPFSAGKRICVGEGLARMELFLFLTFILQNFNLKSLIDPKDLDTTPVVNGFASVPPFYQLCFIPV
Assay: Cytochrome panel assay with activity outcomes
Settings: recombinant CYP, pro-luciferin dealkylation, luminescence, p450-cyp2c19; series mostly up to 57.1 µM
% is set by controls: 0 for no effect and ±100 for the full control effect.

AC50, active:
O=[N+]([O-])c1cccc(-c2nc(-c3ccncc3)no2)c1 891 nM
Cc1cccc(NC(=O)C2(c3ccccc3)CC2(Cl)Cl)c1 (stereo unspecified) 1000 nM
CC(=O)C1=C(NC(=O)c2ccc(F)cc2)CC2C1C2(C)C (stereo unspecified) 3160 nM
CCc1cccc(NC(=O)CN(C)S(=O)(=O)c2cnc[nH]2)c1 447 nM
O=C(c1ccc(N2CCCCC2)c([N+](=O)[O-])c1)N(Cc1ccccc1)c1ccccn1 14100 nM
COC(=O)c1cc(OC)c(OC)cc1NC(=O)CSc1ccccc1 3160 nM
CCOc1c(Cl)cc(C(=O)Nc2ccccc2-c2ccccc2)cc1Cl 2510 nM
Clc1ncccc1-c1nc2ccccc2n1Cc1ccccc1 28200 nM
CN1CCN(S(=O)(=O)c2cc([N+](=O)[O-])ccc2N2CCCCCC2)CC1 631 nM
Cc1nc2sccc2c(=O)n1-c1cccc(Cl)c1 794 nM
NC[C@@H]1O[C@H](c2ccccc2)Cc2c1ccc(O)c2O 1000 nM
CCc1ccccc1NC(=O)c1ccc(-n2c(C)ccc2C)cc1 15800 nM
O=C1C2C3C=CC(C3)C2C(=O)N1/N=C/c1cn(Cc2ccc(F)cc2)c2ccccc12 (stereo unspecified) 11200 nM
CCN(C(=O)c1cnc(N2CCN(c3ncccn3)CC2)c2ccccc12)c1cccc(Cl)c1 251 nM
CN(CC(=O)N1CCN(c2ccccc2)CC1)S(=O)(=O)c1cnc[nH]1 2240 nM
COc1ccccc1CCn1c(=O)c(-c2cn(C)c3ccccc23)nc2cncnc21 316 nM
COc1ccc(O[C@H]2C=C[C@@H](c3ccccc3)O[C@H]2CO/N=C\C[C@@H]2C=C[C@H](OC(C)=O)[C@H](COC(C)=O)O2)cc1 794 nM
COC(=O)c1cc(OC)c(OC)cc1NC(=O)CSc1ccc(C)cc1 1780 nM
c1cncc(-c2nccc(NCc3cccs3)n2)c1 7940 nM
COc1ccccc1CCn1c(=O)c(-c2cccc(Cl)c2)nc2cncnc21 251 nM
COc1ccc(-n2nnnc2SCC(=O)Nc2ccccc2)cc1 3980 nM
O=C(CC1(O)CCCCC1)OC1CCCC1 1580 nM
CCOC(=O)COc1ccc(/C=C/[N+](=O)[O-])c(OCC(=O)OCC)c1 6310 nM
COc1ccccc1CCn1c(=O)c(-c2ccc(F)cc2)nc2cncnc21 316 nM
O=C1C(Cl)=C(Sc2nnc3c4ccccc4c4ccccc4c3n2)C(=O)c2ccccc21 1580 nM
CCOC(=O)c1cnc(SCCc2ccccc2)nc1N 7940 nM
O=c1cnc2cnc(Oc3ccccc3)nc2n1Cc1ccc(F)cc1 2510 nM
O=C(Cn1c(SCC(=O)N2CCc3ccccc3C2)nc2ccccc21)NC1CCCC1 10000 nM
CCOc1ccc(-n2ccnc2SCC(=O)Nc2nnc(CC)s2)cc1 8910 nM
O=C(CSc1nnc(CNc2ccccc2)o1)N1CCCc2ccccc21 4470 nM
CC(C)c1ccc(/C=N/NC(=O)CN(c2cccc(Cl)c2Cl)S(C)(=O)=O)cc1 15800 nM
COc1ccccc1CNc1cc(-c2ccccc2OC)ncn1 1580 nM
COc1ccc(O[C@H]2C=C[C@@H](c3ccccc3)O[C@H]2COC(=O)CC/C(C)=N/OCC[C@@H]2C=C[C@H](OC(C)=O)[C@H](COC(C)=O)O2)cc1 398 nM
Cc1ccc(Oc2ccccc2/C=C2\SC(=O)N(C)C2=O)cc1 6310 nM
c1ccc(NCCSc2nc3ccccc3s2)cc1 398 nM
O=C(CSc1nnc(CNc2ccc(F)cc2)o1)N1c2ccccc2Sc2ccccc21 2820 nM
Cc1cccc(CNc2ccnc(-c3cccnc3)n2)c1 2510 nM
COc1ccc(-c2csc(NC(=O)CCn3cnc4ccccc4c3=O)n2)cc1OC 2820 nM
C/C(=N\NC(=S)Nc1cccc(C)c1)c1ccccc1 447 nM
COc1ccc(O[C@H]2C=C[C@@H](c3ccccc3)O[C@H]2COC(=O)CC/C(C)=N\O[C@@H](C)c2cc(-c3c(C)cc(C)cc3C)no2)cc1 100 nM
CC1CCCN(CCCNC(=O)C2CC(=O)N(c3ccc(F)c(Cl)c3)C2)C1 (stereo unspecified) 31600 nM

AC50, inactive:
CCC/C=C(\CCC)C(NC(=O)Oc1ccc(F)cc1)c1ccc(C(=O)OC)cc1 (stereo unspecified)
CC(C)C(NC(=O)C1CCCCC1)C(=O)NCc1ccccn1 (stereo unspecified)
CCc1ccc(N2CC(C)Cn3c2nc2c3c(=O)n(CCN3CCOCC3)c(=O)n2C)cc1 (stereo unspecified)
CN(C)CCCN1CC(C(=O)O)CC1=O (stereo unspecified)
CN1CCN(c2ncc3nc(-c4cccs4)c(=O)n(-c4ccccc4)c3n2)CC1
CCN(CC)CCOC(=O)[C@@H](Cc1cccc2ccccc12)C[C@@H]1CCCO1
N#Cc1cccc(-c2nc(N3CCNCC3)c3ccccc3n2)c1
CCOc1ccc(N2C(=O)c3cccnc3C2=O)cc1
CC1(C)S[C@@H]2[C@H](NC(=O)[C@@H](N)c3ccc(O)cc3)C(=O)N2[C@H]1C(=O)O
C[N+](C)(CCCOc1ccccc1)c1ccccc1
CN(C)c1ncc2nc(-c3ccc(F)cc3)c(=O)n(CCc3ccccc3)c2n1
Cc1ccc(C)c(C(=O)CN2C(=O)c3ccccc3S2(=O)=O)c1
NC(=O)OCC(COC(N)=O)c1ccccc1
COc1cccc(Cn2c(=O)cnc3cnc(N4CCN(C)CC4)nc32)c1
O=c1nc2ccccc2c2n1CC(CN1CCN(c3cccc(Cl)c3)CC1)N2 (stereo unspecified)
C[C@@H]1CCN=C(N)S1
CCOC(=O)N1CCN(C(=O)C(C)SCc2ccccc2)CC1 (stereo unspecified)
Cc1ccc(/C=N/NC(=O)CSc2nc3nc(C)cc(C)n3n2)cc1
C[C@@H](CCc1ccc(O)cc1)NCCc1ccc(O)c(O)c1
CCOC(=O)c1[nH]c2cc3c(cc2c1NC(=O)CN1CCC2(CC1)OCCO2)OCO3
COc1ccc(-c2nc3cnc(N4CCOCC4)nc3n(CCc3ccccc3)c2=O)cc1
O=C(Nc1ccccc1)N1CC2(CCN(C(=O)c3cnccn3)CC2)C1
CCc1nnc(NC(=O)CCC(=O)N2CCN(c3ccccn3)CC2)s1
Cc1cc(C)c(NC(=O)CS(=O)CC(=O)NCCCc2ccccc2)c(C)c1 (stereo unspecified)
COCCNC(=O)C1CC(c2cccc(OC)c2)=NO1 (stereo unspecified)
Cc1cc(NS(=O)(=O)c2ccc(NC(=O)CN3C(=O)c4ccccc4C3=O)cc2)nc(C)n1
Cc1cccc([C@@H]2CN(C)CCc3c2cc(O)c(O)c3Cl)c1
O=c1cc(O)cc(/C=C\c2ccc(O)c(O)c2)o1
CS(=O)(=O)N1CCC2(CCCN(C(=O)Nc3cccc(C#N)c3)C2)CC1
CC(/C=C/c1ccccc1)=N/NC(=O)CNC(=O)c1ccc2c(c1)OCO2
O=C(Nc1ccc(OC(=O)c2cccnc2)cc1)c1cccnc1
Nc1ncnc2c1nc(Sc1ccc(Cl)cc1)n2[C@@H]1O[C@H]2COP(=O)(O)O[C@@H]2[C@H]1O
COc1ccc(-c2nc3cnc(N(C)C)nc3n(CCc3ccccc3)c2=O)cc1
CCc1nnc(NC(=O)CSc2ncnc3c2cnn3-c2ccc(OC)cc2)s1
CN(C)c1ncc2nc(-c3ccccc3)c(=O)n(CCc3ccccc3)c2n1
CC(C)CN1CCC2(CC1)CCN(C(=O)c1cc(C(F)(F)F)cc(C(F)(F)F)c1)CC2
COc1ncc2nc(-c3ccc(F)cc3)c(=O)n(Cc3ccc(F)cc3)c2n1
COc1cc([C@H](O)CO)ccc1O
Cl/C(=C\n1cncn1)c1ccc(Cl)cc1Cl
COc1ccccc1CN1CCCC2(CCN(C(=O)c3csnn3)CC2)C1
N#Cc1c(-c2ccccc2)cc(C2CC2)nc1SCC(=O)c1cccs1

activity, negative = inhibition, inactive:
COC(=O)[C@@H]1CC[C@H](C)[C@@H](c2ccc(C)cc2)N1C(=O)c1ccc(/C=N\O[C@@H](C)c2cn([C@H]3COC[C@H]3O)nn2)cc1 -29.4% [at 11.4 µM]
COc1cccc([C@H](O)Cn2cc(-c3cccc(CON=C(C)C)c3)nn2)c1 -19.8% [at 11.4 µM]
Cn1c(=O)c2[nH]c(CCCc3ccc([N+](=O)[O-])cc3)nc2n(C)c1=O 6.48% [at 11.4 µM]
CCOC(=O)N/N=C1/C[C@@H](O)[C@@H](O)[C@@H]2[C@@H]3C(=O)N(CC)C(=O)[C@H]3CC[C@@H]12 25.5% [at 11.4 µM]
Cc1ccc(S(=O)(=O)N[C@@H]2COC(=O)C/C=C\[C@H](C)COC(=O)N[C@@H](C)C(=O)C/C=C\[C@H]2C)cc1 -6.82% [at 11.4 µM]
CC(=O)c1cc2ccccc2oc1=O -33.4% [at 25.6 µM]
CO[C@H]1COC(=O)[C@H]2CCCN2C(=O)[C@@H](C)COC(=O)C/C=C\[C@@H]1C 43.2% [at 11.4 µM]
Cc1cc(C(C)(C)C)c(OCCCN2CCOCC2)c(C(C)(C)C)c1 -2.67% [at 11.4 µM]
CCN1C(=O)[C@H]2[C@H]3[C@H](O)[C@H](O)C/C(=N/O[C@@H]4O[C@@H](COC(C)=O)[C@@H](OC(C)=O)[C@@H](OC(C)=O)[C@H]4OC(C)=O)[C@@H]3CC[C@@H]2C1=O 13.6% [at 11.4 µM]
O=C(O)[C@H]([C@H]1NCCS1)N1Cc2ccccc2C1 -31.8% [at 11.4 µM]
C/C(=N\NC(N)=S)c1ccc[nH]1 20.4% [at 11.4 µM]
O=C(CSc1nc2ccccc2s1)c1sc2sc3ccccc3[n+]2c1O -17.6% [at 11.4 µM]
N#C/C(=C\Nc1ccccn1)C(=O)C1CC1 -23.3% [at 11.4 µM]
O=c1ccnc(SCc2ccc(Cl)cc2)[nH]1 -32.7% [at 11.4 µM]
